The whole screen tested about 390,000 compounds, of which about 4,700 (1.2%) were called active. Not shown: some 4% with an inconclusive outcome. This excerpt belongs to a sample that is enriched for actives. A number with no mark means an inactive call. Calls follow the shape of the dose curve; as a rule, active = well fitted inhibition curve with a large enough effect; inconclusive = small, poorly fitted or top-dose-only effect, or another doubt; inactive = no such curve, though single readings can be large or run the other way.
molecular target: DNA polymerase eta (Homo sapiens) (UniProt Q9Y253); experiment: qHTS for Inhibitors of Polymerase Eta; settings: recombinant Pol eta, fluorescent DNA replication assay; series mostly up to 114 µM; activity change, negative = inhibition: at the top concentration
Sequence (Q9Y253 whole entry, looked up): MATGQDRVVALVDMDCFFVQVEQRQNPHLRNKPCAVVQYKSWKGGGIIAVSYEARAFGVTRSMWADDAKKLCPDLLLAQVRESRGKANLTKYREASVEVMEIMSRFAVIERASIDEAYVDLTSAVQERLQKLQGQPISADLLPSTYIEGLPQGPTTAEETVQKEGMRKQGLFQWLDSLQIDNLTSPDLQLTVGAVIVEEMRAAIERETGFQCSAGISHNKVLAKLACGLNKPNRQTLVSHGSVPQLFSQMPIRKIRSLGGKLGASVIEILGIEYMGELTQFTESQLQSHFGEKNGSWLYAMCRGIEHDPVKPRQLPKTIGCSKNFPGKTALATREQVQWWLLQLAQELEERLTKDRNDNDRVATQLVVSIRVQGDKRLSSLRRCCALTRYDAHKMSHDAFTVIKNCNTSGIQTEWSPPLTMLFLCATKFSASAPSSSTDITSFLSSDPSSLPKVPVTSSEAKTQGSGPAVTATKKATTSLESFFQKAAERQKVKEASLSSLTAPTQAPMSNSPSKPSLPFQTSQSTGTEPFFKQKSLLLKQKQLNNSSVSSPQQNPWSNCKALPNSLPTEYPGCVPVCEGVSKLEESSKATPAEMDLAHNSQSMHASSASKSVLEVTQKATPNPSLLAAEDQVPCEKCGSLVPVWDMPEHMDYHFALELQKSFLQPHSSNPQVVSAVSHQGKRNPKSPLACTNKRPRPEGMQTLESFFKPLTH
Excerpt: The Y-family of DNA polymerases, such as Pol eta, are specifically involved in DNA repair. Pol eta copies undamaged DNA with a lower fidelity than other DNA-directed polymerases. However, it accurately replicates UV-damaged DNA; when thymine dimers are present, this polymerase inserts the complementary nucleotides in the newly synthesized DNA, thereby bypassing the lesion and suppressing the mutagenic effect of UV-induced DNA damage. […] Thus, while pol eta's (and most likely iota's) normal function is to protect humans against the deleterious consequences of DNA damage, under certain conditions they can have deleterious effects on human health. As a consequence, we propose to utilize a high throughput replication assay to identify small molecule inhibitors of pol eta. In a collaboration between the National Institute of Child Health & Human Development (NICHD) and NIH Chemical Genomics Center, a high-throughput, fluorescent screen was developed to screen the NIH Molecular Libraries Small Molecule Repository (MLSMR). This screen is used to identify inhibitors of pol eta. NIH Chemical Genomics Center [NCGC] NIH Molecular Libraries Probe Centers Network [MLPCN] MLPCN Grant: MH090825 Assay Submitter (PI): Roger Woodgate, NICHD)
Three microliters of reagents (buffer in column 3 and 4 as negative control and 10 nM Pol eta in columns 1, 2, and 5-48) were dispensed into a 1,536-well black solid-bottomed plate. Compounds (23 nL) were transferred via Kalypsys pin tool equipped with 1536-pin array. The plates were then incubated for 15 min at room temperature, and 1 µL substrate (50 nM final concentration) was added to start the reaction and kinetically read twice at 0 min and 10 min on the Viewlux reader
% is scaled to controls: 0 for no effect and ±100 for the full control effect; potency is read from the fitted curve at half-maximal effect.

| SMILES | activity change, negative = inhibition [%] | Potency |
| --- | --- | --- |
| CC(=O)c1ccc(NC(=O)c2nc(-c3ccc(C)cc3)n3c2CCCCC3)cc1 | -12.9 | – |
| CC(C)(C)C(=O)OCc1nc(-c2ccc(O)c(O)c2)cs1 | – | 14.1 µM (active) |
| Cc1cc(C)c2nc(SCC(=O)N(C)C3CCS(=O)(=O)C3)cc(C)c2c1 (stereo not drawn) | -8.11 | – |
| Cc1ccc(-c2cc(-c3coc4ccccc4c3=O)c3c(n2)-c2cc(Cl)ccc2OC3)cc1 | -2.19 | – |
| CC(=O)N1CCCc2cc(S(=O)(=O)N3CCC(C(=O)NCc4ccc(C)cc4)CC3)ccc21 | -19.5 | – |
| Cn1c(SCC(=O)N2CCCc3ccccc32)ncc(C(=O)Nc2ccc(F)cc2)c1=O | -6.35 | – |
| CCCN1C(=O)C(O)(CC(=O)c2ccc(CC)cc2)c2cc(Br)ccc21 (stereo not drawn) | -2.45 | – |
| Cc1ccc(Nc2c(-c3ccc(C)cc3)nc3cnccn23)cc1 | -24.9 | – |
| Cc1nn(CC(=O)NCCc2ccccc2)c(=O)c2c1sc1ccccc12 | 7.02 | – |
| CCc1ccc(C2C(C(=O)Nc3ccccc3)=C(C)Nc3c(C(=O)Nc4ccc(C)cc4)cnn32)cc1 (stereo not drawn) | -11.1 | – |
| COc1cc2c(=O)c(S(=O)(=O)c3ccc(C(C)C)cc3)cn(Cc3ccccc3C)c2cc1OC | -6.1 | – |
| CC(=O)c1cc(C#N)c(SCC(=O)Nc2nccs2)nc1C | -3.13 | – |
| CCCCN(C)S(=O)(=O)c1ccc(C(=O)Nc2sc3c(c2C(N)=O)CC(C)(C)NC3(C)C)cc1 | 5.33 | – |
| CC(Oc1ccccc1)C(=O)Nc1oc(-c2ccco2)c(-c2ccco2)c1C#N (stereo not drawn) | – | 20 µM (active) |
| O=C(O)C1=C(C(=O)O)C2CCC1C2 | – | 17.8 µM (active) |
| COc1ccccc1C(=O)N/C(=C/c1ccco1)C(=O)Nc1ccc(C(=O)O)cc1 | – | 17.8 µM (active) |
| CCN1CCN(c2cc(C)c3cc(NC(=O)c4cc(Cl)ccc4OC)ccc3n2)CC1 | 2.16 | – |
| Cc1nnc(SCC(=O)NCc2cccs2)[nH]c1=O | -2.58 | – |
| COc1cc(C(=O)NCCc2csc3nc(-c4ccccc4C)nn23)cc(OC)c1OC | -18.8 | – |
| CCc1ccc(-n2nnc(-c3nc(-c4ccccc4)no3)c2C)cc1 | -18.6 | – |
| COc1ccc(NC(=O)Cn2c(=O)n(CCC(C)C)c(=O)c3cccnc32)cc1Cl | -9.44 | – |
| O=C(c1ccccc1)c1ccc(OC(=O)N2CCCC2)cc1 | -11.8 | – |
| CCOC(=O)c1ccc(NC(=O)CCn2cnnn2)cc1 | -12 | – |
| Cc1ccc(/C=C2\CCn3c2nc2cc(C(=O)O)ccc2c3=O)c(C)c1 | – | 79.4 µM (active) |

| SMILES | activity change, negative = inhibition [%] | Potency |
| --- | --- | --- |
| Cc1ccc(N(CC(=O)NCc2ccc(Cl)cc2)S(=O)(=O)N(C)C)cc1 | -9.02 | – |
| CCOCCCn1c(SCC(=O)Nc2ccc(CC)cc2)nc2ccccc2c1=O | -19.1 | – |
| CC(=O)c1ccc(NC(=O)CSc2c(C(C)C)cnc3c2c(=O)n(C)c(=O)n3C)cc1 | -13.3 | – |
| CC(=O)c1nn(-c2ccc(OC(F)(F)F)cc2)nc1Nc1ccccc1 | -12.7 | – |
| O=[N+]([O-])c1cc(Cl)cc(/C=N/NC(=S)Nc2cc(S(=O)(=O)N3CCOCC3)ccc2Cl)c1O | – | 50.1 µM (active) |
| Cc1ccc2nc(COc3ccc(NC(=O)COc4ccccc4F)cc3)cc(=O)n2c1 | -15.3 | – |
| CCCCCn1c(CCCNC(=O)c2ccccc2OC)nc2ccccc21 | -9.44 | – |
| C#CCOCCOCCOCCNc1nc(N2CCN(C(=O)CCCCCCCCCCNC(=O)[C@H]([C@@H](C)CC)n3cc(CCCCN=C(N)N)nn3)CC2)nc(N2CCN(C(=O)CCCCCCCCCCNC(=O)[C@H](CO)n3cc(CCCSC)nn3)CC2)n1 | – | 50.1 µM (active) |
| CC(=O)OC1=C(C(C)=O)N(Cc2ccccc2)S(=O)(=O)c2ccccc21 | -6.38 | – |
| C1=C(N2CCOCC2)/C(=C/c2nc3ccccc3[nH]2)CC1 | – | 20 µM (active) |
| O=C(CSc1nc2nccnc2c(=O)n1CCc1c[nH]c2ccccc12)Nc1ccccc1F | -13.3 | – |
| CCCc1cc(-c2n[nH]c(=S)n2CC)c2ccccc2n1 | -3.34 | – |
| O=c1cc(CSc2ncn[nH]2)[nH]c2ccc(F)cc12 | -5.87 | – |
| CCN(CC)S(=O)(=O)c1ccc2c(c1)nc(CN(C)C(=O)Nc1ccc(Cl)cc1)n2C | -11 | – |
| COc1cccc(NC(=O)CN(C)C(=O)c2cc(Cl)nc3ccccc23)c1 | -1.6 | – |
| Cc1ccc(OCC(=O)Nc2ccccc2C(=O)NC2CC2)cc1C | 3.79 | – |
| O=C(CSc1ncc(S(=O)(=O)c2ccc(Br)cc2)c(=O)[nH]1)Nc1ccc2c(c1)OCCO2 | -18.1 | – |
| Cc1ccc(CNC(=O)CSC2=Nc3ccccc3C3=NC(C)C(=O)N23)cc1 (stereo not drawn) | -3.8 | – |
| COc1ccc(-c2cc(NCc3ccc(F)cc3)n3cnnc3n2)cc1 | -10.6 | – |
| COc1ccccc1NC(=O)CSC1=Nc2ccccc2C2=NC(CC(=O)NCc3cccs3)C(=O)N12 (stereo not drawn) | -23.7 | – |
| Cc1ccc(S(=O)(=O)N2[C@@H](c3ccccc3F)C(C(=O)O)=CC[C@H]2c2ccc(Cl)cc2)cc1 | -7.7 | – |
| COc1ccc(CNc2nc(-c3ccc(Cl)cc3)nn2C(=O)c2ccccc2)cc1 | -13.5 | – |
| CCN(C(=O)COC(=O)/C=C/c1nc2ccccc2s1)C1CCS(=O)(=O)C1 (stereo not drawn) | -11.5 | – |
| COc1ccc(CNC(=O)CSc2n[nH]c(-c3ccc(F)cc3)n2)cc1 | 3.13 | – |
